USP30 inh – blocks human USP30 ubiquitin-rhodamine cleavage; purified USP30, Ub-rhodamine cleavage fluorescence; inhibition, % at 25 µM; 5.3% of 47,000 active; AID 1645860
USP8 block – blocks human USP8 ubiquitin-rhodamine cleavage. P40818. purified USP8, Ub-rhodamine cleavage fluorescence, 30 min. 4.2% of 47,000 active. inhibition, % at 20 µM
USP28 inh – inhibitors of human USP28 deubiquitinase; Q96RU2; purified USP28, Ub-rhodamine cleavage fluorescence, 30 min; inhibition, % at 25 µM; 3% of 47,000 active
USP17 inh – inhibitors of human USP17 deubiquitinase | A8MUK1 | purified USP17, Ub-rhodamine cleavage fluorescence, 3 h | inhibition, % at 50 µM | 6.5% of 47,000 active | AID 1645855
Target sequence (A8MUK1 whole entry, looked up): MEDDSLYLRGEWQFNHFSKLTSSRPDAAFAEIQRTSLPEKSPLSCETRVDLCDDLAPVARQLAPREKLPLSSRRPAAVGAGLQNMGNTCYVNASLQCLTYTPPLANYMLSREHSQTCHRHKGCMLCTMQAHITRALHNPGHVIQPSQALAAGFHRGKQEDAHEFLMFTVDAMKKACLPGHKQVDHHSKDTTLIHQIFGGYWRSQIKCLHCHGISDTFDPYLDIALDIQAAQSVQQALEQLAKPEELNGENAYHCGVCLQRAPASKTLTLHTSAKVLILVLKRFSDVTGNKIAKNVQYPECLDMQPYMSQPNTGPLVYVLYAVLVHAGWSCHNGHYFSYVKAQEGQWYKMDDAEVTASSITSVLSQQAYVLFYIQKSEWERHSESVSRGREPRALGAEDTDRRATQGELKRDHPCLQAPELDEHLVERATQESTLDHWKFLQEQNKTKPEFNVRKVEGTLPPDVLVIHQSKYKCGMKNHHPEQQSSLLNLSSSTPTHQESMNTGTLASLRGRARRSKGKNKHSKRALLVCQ
The depositor's hits bear a star; i = inactive; nt = no result given. In the library only some 13% were active in any assay of this set; here they are far more common. Rule as the data show it: active = inhibition above about 30%; inactive = the rest.

SMILES | USP30 inh | USP8 block | USP28 inh | USP17 inh
CCNC(=O)c1ncn2c1C(=O)N(C1CC1)C(C)(C(=O)NCc1ccccc1)C2 (stereo unspecified) | -5 | -3 | -7 | 2
CNc1nc(C2CCCN(C(=O)c3cc(C4CC4)on3)C2)nc2c1CCN(C)C2 (stereo unspecified) | -196 | 36* | -76 | -27
COc1ccc(CNC(=O)CN2C(=O)CC(c3ccccc3)=Nc3ccccc32)cc1 | 0 | 29 | -3 | 83*
CC(NC(=O)c1ccccc1)c1nc(-c2ccc(S(=O)(=O)N3CCCC3)cc2)no1 (stereo unspecified) | 17 | 12 | 16 | 43*
CCOc1ccc(-c2nc(CN3C(=O)NC4(CCCC4)C3=O)cs2)cc1 | -30 | -3 | -10 | 12
Cc1ccc(OCC(=O)Nc2ccc3c(c2)CN(C(=O)c2ccco2)CC3)cc1 | 43* | 33* | 50* | 51*
COc1ccccc1CC(=O)N1CCC(Cc2ccccc2)CC1 | 36* | 0 | 8 | 11
O=C(Cn1c(-c2ccccc2)ncc(C(=O)NC2CC2)c1=O)Nc1ccccc1 | 73* | 30* | 27 | 36*
COc1cc2c(=O)c(C(=O)c3ccc(F)cc3)cn(CC(=O)Nc3ccc(F)cc3)c2cc1OC | -19 | 6 | 1 | 33*
CCn1cc2nc(SCC(=O)NC3CCCC3)n(Cc3ccccc3)c(=O)c2n1 | 1 | -4 | 0 | 1
CCOc1ccccc1NC(=O)Cn1c(=O)n(CCCC(=O)NCc2ccc(C)cc2)c(=O)c2sccc21 | 37* | 47* | 36* | 83*
O=C(c1cccc(F)c1)N1CCN(c2nnc3ccccn23)CC1 | -23 | -10 | -11 | -12
COc1cccc(CNCC(O)(c2ccccc2)c2ccc(Cl)cc2)c1 (stereo unspecified) | 24 | 13 | 15 | 8
CCc1cc(C2CCCN2C(=O)C23CC4CC(CC(C4)C2)C3)on1 (stereo unspecified) | 15 | -6 | -5 | 5
N#Cc1nc(Cc2ccccc2)oc1N1CCN(c2ccccc2)CC1 | -1 | 2 | 0 | 0
O=C(CNS(=O)(=O)c1ccc(F)cc1)N1CCCC(c2nnc3ccccn23)C1 (stereo unspecified) | 16 | 57* | 51* | 8
O=c1c2cnc3ncnn3c2ccn1CCN1CCOCC1 | 18 | 24 | 12 | 13
O=c1c2nnn(-c3cccc(Cl)c3)c2ncn1Cc1nc(-c2ccc(F)cc2)no1 | i | -33 | -240 | -124
CCC(=O)Nc1c(C)noc1/C=C\c1ccc(S(=O)(=O)Nc2ccc(F)cc2F)cc1 | 46* | 6 | 3 | 22
Cc1ccc(-c2cc(C(F)F)n3ncc(C(=O)N(C)Cc4cnn(C)c4)c3n2)cc1 | 7 | 1 | -2 | -5
Fc1ccccc1N1CCN(c2ncc3c(n2)CCN(Cc2ccccn2)C3)CC1 | 17 | -18 | 6 | 51*
Cc1nc(Nc2ccc(Cl)cn2)sc1C(=O)NCc1ccccn1 | 18 | 50* | 13 | 9
COCCN1C(=O)C[C@@H]2[C@H]1CCN2C(=O)c1ccc2ccccc2n1 | 4 | -48 | 2 | -2
O=C(NC1CC(=O)N(c2ccc3c(c2)OCO3)C1)c1ccco1 (stereo unspecified) | 5 | 5 | -7 | -9
Cc1ccn2c(=O)cc(COc3cccc(NC(=O)COc4ccccc4C)c3)nc2c1 | -271 | 8 | -44 | -158
SMILES | USP30 inh | USP8 block | USP28 inh | USP17 inh
O=S(=O)(NCC1COc2ccccc2O1)c1ccc2c(c1)CCO2 (stereo unspecified) | 23 | 5 | 25 | 5
Cc1cc2c(cn1)C(=O)c1c(O)cc(O)cc1C2=O | -216 | -228 | 34* | 11
CC(C)Cn1c(=O)c2nscc2n(CC(=O)Nc2ccc(F)cc2F)c1=O | 0 | 36* | 8 | 16
CC1=C(C(=O)Nc2ccccn2)C(c2ccc3c(c2)OCO3)n2ncnc2N1 (stereo unspecified) | 18 | 16 | 33* | 12
COCc1cccc(C(=O)Nc2ccc3c(c2)NC(=O)C(C)O3)c1 (stereo unspecified) | 14 | -3 | 1 | 2
Cc1ccc(S(=O)(=O)N2CCN(CC(=O)Nc3ccc4[nH]c(=O)[nH]c4c3)CC2)cc1 | 11 | -24 | 4 | -5
CCOC(=O)N1CCN(C(=O)c2cccc(N3C(=O)CCS3(=O)=O)c2)CC1 | 3 | -4 | 2 | 7
COc1ccc(NC(=O)CSc2cc(N3CCCCC3)ncn2)cc1OC | 12 | 0 | 13 | 1
Cc1ccc(-c2nnc(-c3nnn(-c4ccc(C)cc4)c3C)o2)cc1 | 35* | 23 | 15 | 25
COc1ccc(NC(=O)CN2CCN(c3ccc(C(C)=O)cc3)CC2)cc1S(=O)(=O)N1CCCCC1 | 54* | 6 | 10 | 36*
COc1ccc(-c2cncc(-c3cc(NCc4ccc(Cl)cc4)nc(C)n3)c2)cc1 | 18 | 11 | 1 | 8
CC[C@@H](C(=O)[C@@H](C)[C@@H](O)[C@H](C)CCc1ccc(C)c(O)c1C(=O)O)[C@@H]1O[C@](CC)([C@H]2CC[C@](O)(CC)[C@H](C)O2)C[C@@H]1C | 60* | 16 | 29 | 56*
COC(=O)c1ccc(NC(=O)c2ccc(COc3cc(Cl)ccc3Cl)cc2)cc1 | 14 | 25 | 15 | 47*
Cc1ccc(OCC(=O)Nc2onc3c2CCCC3)cc1 | 5 | -5 | 5 | -11
Cc1cccc(CC(=O)N2CCc3c(nc(N4CCCC4)[nH]c3=O)C2)c1 | 8 | 8 | -1 | 3
Brc1ccc(CSc2nnc(-c3ccccc3)c(-c3ccccc3)n2)cc1 | 18 | 11 | 9 | 15
Cc1nc(C2CCCN2C(=O)c2ccnn2C)nc2c1CC(=O)N2Cc1ccc(F)cc1 (stereo unspecified) | -202 | 40* | -45 | -3
CC(=O)Nc1cccc(NC(=O)COc2cccc3ccc(N4CCCC4)nc23)c1 | 15 | 6 | 15 | 53*
Nc1ncc(-c2cccc(Cl)c2)c(C2CCCCN2)n1 (stereo unspecified) | -23 | -10 | -15 | -10
OC(c1ccc2c(c1)OCO2)c1ncc(-c2ccc3ccccc3c2)[nH]1 (stereo unspecified) | -30 | 40* | -2 | 1
Cc1nc2cc(N3CCC(C(=O)N4CCCCCC4)CC3)cnc2nc1C | -358 | -81 | -102 | -60
Cc1c(C(=O)NCCN2CCOCC2)oc2ccc(S(=O)(=O)N3CCOCC3)cc12 | 14 | 12 | 4 | 9
O=C1c2ccccc2C2c3[nH]c4ccccc4c3C(c3ccc4c(c3)OCO4)CN12 (stereo unspecified) | -25 | -60 | 13 | 33*
CCc1cnc(N2CCC3(CCCN(C(=O)c4cnccn4)C3)C2)nc1 (stereo unspecified) | -14 | -67 | -18 | -19
Cc1ccc(Cl)cc1NC(=O)CSC1=NC(C)(C)Nc2ccccc21 | -53 | 13 | -6 | -4
COc1cccc(-c2cc(=O)[nH]c(Nc3nc(C)c4ccccc4n3)n2)c1 | 58* | 10 | 12 | 20
CCC(=O)N1c2ccc(S(=O)(=O)NCC(=O)NCc3ccc(C)cc3)cc2CC1C (stereo unspecified) | 34* | 2 | 19 | 15
Cc1sc(NC(=O)CN2CCc3ccccc3C2)nc1-c1ccc2c(c1)CCN2C(=O)C1CCCCC1 | -76 | 76* | -2 | 54*

Assay outcomes as filed in PubChem BioAssay.
